Results filed as inconclusive are left out. Active and inactive are the calls of the source. Calls come from the whole dose curve; as a rule, active = well fitted inhibition curve with a large enough effect; inconclusive = small, poorly fitted or top-dose-only effect; inactive = flat fitted curve, though single readings scatter.
Columns and labels:
Experiment in all cases: qHTS profiling for inhibitors of Plasmodium falciparum proliferation (AID 504749); note: nearly all actives have a fitted effect of over 60% in size
Conditions in all cases: P. falciparum in erythrocytes, SYBR Green DNA, 72 h; series mostly up to 28.7 µM
CP192 = test system: CP192
How it was run: (§1)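 Parasite proliferation within erythrocytes, 72 h exposure. Endpoint: SYBR Green I fluorescence after overnight lysis at room temperature. Controls: 0.29 uM artemisinin, DMSO.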

CP262 = test system: CP262
How it was run: as §1

CP194 = test system: CP194
How it was run: as §1

CP201 = test system: CP201
How it was run: as §1

CP203 = test system: CP203
How it was run: as §1

CP211 = test system: CP211
How it was run: as §1

CP217 = test system: CP217
How it was run: as §1

CP237 = test system: CP237
How it was run: as §1

CP238 = test system: CP238
How it was run: as §1

CP247 = test system: CP247
How it was run: as §1

CP250 = test system: CP250
How it was run: as §1

CP252 = test system: CP252
How it was run: as §1

CP256 = test system: CP256
How it was run: as §1

CP260 = test system: CP260
How it was run: as §1

CP265 = test system: CP265
How it was run: as §1

CP266 = test system: CP266
How it was run: as §1

CP268 = test system: CP268
How it was run: as §1

CP269 = test system: CP269
How it was run: as §1

CP286 = test system: CP286
How it was run: as §1

CP215 = test system: CP215
How it was run: as §1

Measured: Potency
Potency is the fitted concentration of half-maximal effect.

Fc1ccc(C(c2ccc(F)cc2)N2CCN(CC=Cc3ccccc3)CC2)cc1
inactive: CP192 | CP262

O=C(O)c1nc(=O)[nH]c(=O)[nH]1
not listed: CP215
inactive: all other assays above

CN1CCN2c3ncccc3Cc3ccccc3C2C1 (stereo not given)
not listed: CP192 | CP194 | CP203 | CP211
inactive: all other assays above

O=C1C(CCC(O)c2ccc(F)cc2)C(c2ccc(O)cc2)N1c1ccc(F)cc1 (stereo not given)
inactive: all assays above

NS(=O)(=O)c1cc(Cl)c(Cl)c(S(N)(=O)=O)c1
inactive: all assays above

CC(C)CN(C[C@@H](O)[C@H](Cc1ccccc1)NC(=O)O[C@H]1CO[C@H]2OCC[C@H]21)S(=O)(=O)c1ccc(N)cc1
inactive: all assays above

C=C1c2cccc(O)c2C(O)=C2C(=O)[C@@]3(O)C(O)=C(C(N)=O)C(=O)[C@@H](N(C)C)[C@@H]3[C@@H](O)[C@H]12
not listed: CP237 | CP260 | CP286
inactive: all other assays above

N#Cc1c(N(CC(=O)O)CC(=O)O)sc(C(=O)O)c1CC(=O)O
inactive: all assays above

CN1CC(=O)N2C(Cc3c([nH]c4ccccc34)[C@H]2c2ccc3c(c2)OCO3)C1=O (stereo not given in full)
not listed: CP260
inactive: all other assays above

Clc1ccc(COC(Cn2ccnc2)c2ccc(Cl)cc2Cl)c(Cl)c1 (stereo not given)
active: CP203 5.1 µM | CP215 5.73 µM | CP217 3.16 µM | CP237 3.55 µM

COc1ccnc(CS(=O)c2nc3ccc(OC(F)F)cc3[nH]2)c1OC (stereo not given)
inactive: all assays above

N#CC(c1ccc(Cl)cc1)c1c(Cl)cc(-n2ncc(=O)[nH]c2=O)cc1Cl (stereo not given)
inactive: all assays above

CS(=O)(=O)c1ccc(C2=C(c3ccccc3)C(=O)OC2)cc1
not listed: CP192 | CP215
inactive: all other assays above

COc1c(C)c2c(c(O)c1CC=C(C)CCC(=O)OCCN1CCOCC1)C(=O)OC2
active: CP192 8.49 µM | CP194 6.75 µM | CP201 13.5 µM | CP203 6.01 µM | CP211 6.01 µM | CP215 6.01 µM | CP217 7.94 µM | CP237 8.91 µM | CP238 7.94 µM | CP250 7.94 µM | CP252 8.91 µM | CP260 11.2 µM | CP265 7.94 µM | CP266 12 µM | CP268 12 µM | CP269 8.49 µM | CP286 7.08 µM

COc1cc2c(cc1OC)CC(=O)N(CCCN(C)C[C@H]1Cc3cc(OC)c(OC)cc31)CC2
not listed: CP237
inactive: all other assays above

Cc1cc2nc3c(=O)[nH]c(=O)nc-3n(CC(O)C(O)C(O)CO)c2cc1C (stereo not given)
not listed: CP247
inactive: all other assays above
